Potency and affinity values are given separately. Results filed as inconclusive are left out. Activity calls are given as the source filed them.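 Rule for the calls, unless noted: active = falling signal with fitted half-maximal potency no higher than twice the top valid tested dose; inconclusive = poor fit quality, or flat fit spanning -70% to -30%; inactive = potency over limit, rising signal, or flat fit inside 30%.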
Columns and labels:
[1] = Cryptococcus neoformans growth inhibition, dose response, Alamar Blue, cherry-picks (AID 686998)
[2] = inducers of Cryptococcus neoformans cell lysis, dose response, AK release luminescence, cherry-picks (AID 687000;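 active = fitted dose curve reaches 40% lysis signal rise at or below the highest valid concentration tested for that sample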;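 note: luminescent detection of adenylate kinase leaking from lysed yeast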)
[3] = HepG2 cell cytotoxicity, dose response, cytotoxicity control, cherry-picks, set 2 (AID 687002;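 active = a dose-response fit showing signal loss, with half-maximal concentration no higher than twice the top tested dose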)
[4] = HeLa cell cytotoxicity, dose response, cytotoxicity control, ATP luminescence, cherry-pick samples (AID 687004;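 active = a fitted half-maximal concentration no higher than twice the top valid tested dose, with signal falling as cells die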)

Measured: outcome

Cc1ccc(NC(=O)C2(C)CCN2C(=O)CC2CC2)cc1C (centres undefined)
inactive: all assays above

COc1ccc(NC(=O)Nc2ccc3c(c2)C(=O)N([C@H](C)CO)C[C@@H](C)[C@@H](CN(C)C(=O)CCC(F)(F)F)OCCCC[C@H](C)O3)cc1
inactive: all assays above

Cc1ccc(S(=O)(=O)N[C@@H]2CC[C@H](CCNC(=O)C3CCCC3)O[C@@H]2CO)cc1
inactive: all assays above

C[C@@H]1CCCCO[C@@H](CN(C)S(=O)(=O)c2ccccc2)[C@H](C)CN([C@@H](C)CO)C(=O)c2cc(NC(=O)Nc3ccc(F)cc3)ccc2O1
inactive: all assays above

C[C@H](CO)N1C[C@H](C)[C@@H](CN(C)S(C)(=O)=O)Oc2cc(C#Cc3ccccc3)ccc2S1(=O)=O
inactive: all assays above

C[C@@H]1CN([C@H](C)CO)C(=O)c2cc(/C=C/c3ccccc3)cnc2O[C@@H]1CN(C)S(C)(=O)=O
inactive: all assays above

CO[C@H]1CN(C)C(=O)c2cc(NS(=O)(=O)c3ccc(C)cc3)ccc2OC[C@H](C)N(C)C[C@H]1C
inactive: all assays above

CC(=O)NC[C@@H]1[C@@H](c2ccc(C3=CCCC3)cc2)[C@@H](CO)N1C(=O)NC(C)C
inactive: all assays above

CNC[C@@H]1Oc2cc(Br)ccc2S(=O)(=O)N([C@H](C)CO)C[C@H]1C
inactive: all assays above

O=C(NCC[C@H]1CC[C@@H](NS(=O)(=O)c2ccc(F)cc2)[C@H](CO)O1)c1ccc2c(c1)OCO2
inactive: all assays above

CC(=O)N(C)C[C@H]1Oc2cc(C#Cc3ccc(F)cc3)ccc2S(=O)(=O)N([C@H](C)CO)C[C@@H]1C
inactive: all assays above

Cc1cccc(C)c1NC(=O)C(C)N1CCCCC1 (centres undefined)
inactive: all assays above

CCCNC(=O)N1C[C@H](O)COC[C@H]2O[C@H](CC(=O)N3CCN(C)CC3)CC[C@@H]21
inactive: all assays above

C[C@@H]1CN([C@@H](C)CO)C(=O)c2cc(-c3ccc(C#N)cc3)cnc2O[C@@H]1CN(C)C(=O)Nc1ccc(F)cc1
inactive: all assays above

O=C(NCc1ccc(F)cc1)C1C2C=CC3(CN(Cc4cccnc4)C(=O)C13)O2 (centres undefined)
inactive: all assays above

O=C(C[C@H]1CC[C@H]2[C@@H](COC[C@H](O)CN2Cc2cccc(Cl)c2)O1)Nc1nccs1
inactive: all assays above

C[C@H]1CN([C@@H](C)CO)C(=O)Cc2cc(NC(=O)Nc3ccccc3)ccc2O[C@H]1CN(C)C(=O)Nc1ccc2c(c1)OCO2
inactive: all assays above

CN1C(=O)N[C@@H]2c3ccccc3O[C@@]1(C)[C@@H]2COC(=O)c1ccccc1
inactive: all assays above

C[C@H]1CCCCO[C@H](CN(C)S(=O)(=O)c2ccc(Cl)cc2)[C@@H](C)CN([C@@H](C)CO)C(=O)c2cc(NS(=O)(=O)c3cccs3)ccc2O1
inactive: all assays above

CCCN1C[C@H](C)[C@@H](OC)CN(C)C(=O)c2cc(NC(=O)c3cccc(F)c3)ccc2OC[C@H]1C
inactive: all assays above

Cc1ccccc1-n1ncc2c(SCC(=O)NC3CCCC3)ncnc21
inactive: all assays above

COc1ccccc1C(=O)Nc1ccc2c(c1)C(=O)N(C)C[C@@H](OC)[C@H](C)CN(C)[C@@H](C)CO2
inactive: all assays above

COc1ccc(CNC(=O)COc2ccc(OC)cc2)cc1
inactive: all assays above

C[C@@H]1CN([C@H](C)CO)C(=O)c2cc(N(C)C)ccc2O[C@@H]1CN(C)C(=O)Nc1ccc(C(F)(F)F)cc1
inactive: all assays above

CC(C)CC#Cc1cnc2c(c1)C(=O)N([C@H](C)CO)C[C@@H](C)[C@@H](CN(C)C(=O)c1ccc3c(c1)OCO3)O2
inactive: all assays above

COc1ccc(-c2cnc3c(c2)C(=O)N([C@@H](C)CO)C[C@@H](C)[C@@H](CN(C)S(C)(=O)=O)O3)cc1
inactive: all assays above

COc1ccc(S(=O)(=O)Nc2ccc3c(c2)C(=O)N([C@@H](C)CO)C[C@H](C)[C@@H](CN(C)C)OCCCC[C@H](C)O3)cc1
inactive: all assays above

CCC(=O)N1[C@H](CO)[C@H](c2ccccc2)[C@H]1CN(CC)C(=O)c1cccc(F)c1
inactive: all assays above

CCC(=O)N(C)C[C@H]1Oc2cc(C#CC(C)(C)O)ccc2S(=O)(=O)N([C@@H](C)CO)C[C@@H]1C
inactive: all assays above

Cc1ccc(S(=O)(=O)N[C@@H]2CCCN(Cc3cccc(OCCO)c3)C2)cc1
inactive: all assays above

CO[C@H]1CN(C)C(=O)c2cc(NS(=O)(=O)CC(F)(F)F)ccc2OC[C@H](C)N(Cc2cccnc2)C[C@@H]1C
inactive: all assays above

CO[C@H]1CC[C@@H]2CCOc3c(C#N)cccc3C(=O)N(C)C[C@H](OC)[C@@H](C)C(=O)N(C)C[C@@H]1O2
inactive: all assays above

C[C@H](CO)N1C[C@H](C)[C@@H](CN(C)S(=O)(=O)c2ccc(Cl)cc2)Oc2c(NS(=O)(=O)c3ccc(F)cc3)cccc2C1=O
inactive: all assays above

C[C@H](CO)N1C[C@H](C)[C@@H](CN(C)Cc2cccc(C(F)(F)F)c2)OCc2cnnn2CCCC1=O
inactive: all assays above

CCC(=O)N1[C@@H]2c3cccc(=O)n3C[C@H]1[C@H](CO)[C@H]2C(=O)NCc1ccccc1
inactive: all assays above

CC1(C(=O)Nc2ccc3ccccc3c2)CCC(=O)N1C1CC1 (centres undefined)
inactive: all assays above

C[C@H](O)C#Cc1ccc2c(c1)O[C@H](CN(C)C(=O)C1CCCCC1)[C@H](C)CN([C@@H](C)CO)S2(=O)=O
inactive: all assays above

Cc1ccc(NC(=O)C2(C)CCN2C(=O)CCC2CCCC2)cc1C (centres undefined)
inactive: all assays above

C[C@H]1CN([C@@H](C)CO)C(=O)Cc2cc(NS(=O)(=O)c3ccc(F)cc3)ccc2O[C@H]1CN(C)S(=O)(=O)c1ccc(F)cc1
inactive: all assays above

CO[C@H]1CN(C)C(=O)c2cc(NC(C)=O)ccc2OC[C@H](C)N(Cc2cccc(F)c2)C[C@@H]1C
inactive: all assays above

C[C@H](CO)N1C[C@H](C)[C@H](CN(C)CC2CCCCC2)Oc2ccc(NC(=O)Nc3ccc4c(c3)OCO4)cc2C1=O
inactive: all assays above

CN1[C@H](C(=O)N2CCc3ccccc3C2)[C@@H](CO)[C@@H]2Cn3c(ccc(-c4cccnc4)c3=O)[C@@H]21
inactive: all assays above

CCCNC(=O)Nc1ccc2c(c1)C(=O)N(C)C[C@H](OC)[C@@H](C)CN(Cc1cccnc1)[C@H](C)CO2
inactive: all assays above

Cc1ccc(S(=O)(=O)N[C@H]2CC[C@H](CCNC(=O)C3CCCC3)O[C@@H]2CO)cc1
inactive: all assays above

COc1ccc(-n2ncc3c(SCC(=O)OC(C)C)ncnc32)cc1
inactive: all assays above

Cc1ccc(C)c(NC(=O)C2CCCN2C(=O)NC2CCCCC2)c1 (centres undefined)
inactive: all assays above

CC1=C(C(=O)OCc2ccccc2)C(c2ccccc2)NC(=O)N1 (centres undefined)
inactive: all assays above

C[C@@H]1CN([C@@H](C)CO)C(=O)CCCn2cc(nn2)CO[C@@H]1CN(C)C(=O)CCCN(C)C
inactive: all assays above

C[C@@H]1CCCCO[C@@H](CN(C)Cc2ccc(C(F)(F)F)cc2)[C@@H](C)CN([C@@H](C)CO)C(=O)c2cc(NS(=O)(=O)c3cn(C)cn3)ccc2O1
inactive: all assays above

C[C@@H]1CN([C@@H](C)CO)C(=O)c2cccc(NC(=O)C3CC3)c2O[C@@H]1CN(C)C
inactive: all assays above

C[C@H]1CN([C@@H](C)CO)C(=O)c2cccc(NS(C)(=O)=O)c2O[C@H]1CN(C)C(=O)Nc1ccc2c(c1)OCO2
inactive: all assays above

C[C@@H]1CN([C@@H](C)CO)C(=O)c2cccc(NC(=O)c3ccncc3)c2O[C@H]1CN(C)C(=O)Nc1ccccc1
inactive: all assays above

COC(=O)N(C)C[C@H]1OCc2cn(nn2)CCCC(=O)N([C@@H](C)CO)C[C@@H]1C
inactive: all assays above

COc1ccccc1NC(=O)N[C@@H]1CC[C@@H](CCn2cc(C3(O)CCCC3)nn2)O[C@H]1CO
inactive: all assays above

CC(C)c1ccc(S(=O)(=O)N2CCN(CC(=O)Nc3ccc4c(c3)OCO4)CC2)cc1
inactive: all assays above

CC(C)NC(=O)Nc1ccc2c(c1)CC(=O)N([C@@H](C)CO)C[C@@H](C)[C@@H](CN(C)S(=O)(=O)c1ccc(Cl)cc1)O2
inactive: all assays above

From PubChem BioAssay
